For 71 compounds, INHIBITION results are on record in ChEMBL document CHEMBL4513216, “Probing the Open Global Health Chemical Diversity Library for Multistage-Active Starting Points for Next-Generation Antimalarials” (ACS Infect Dis, 2020).

The whole screen tested about 65,000 compounds, of which about 2,100 (3.2%) showed an effect of 50% or more. The median lay at about -52%. Only a selection was taken, and strong results are over-represented in it overall.

The subject of the test is Plasmodium falciparum. The experiment in a line: Screen against P. falciparum Asexual Blood Stage (ABS), at 5uM. Type of test: functional, Dd2. Conditions: tested at 5 uM.
Consider `Cc1cnn(CCNCC(O)COc2ccc(F)cc2)c1` (stereo unspecified), for which the INHIBITION is given as 47.3%.

On to `COc1ccc(CN2C[C@H]3CC[C@@H](C2)N(Cc2snnc2C)C3)cc1`, for which the INHIBITION is reported as -6.34%. For `COC[C@@]12CCO[C@@H]1CCN(Cc1ccc(C)s1)C2` the value was -35.8%. For `CC(C)NC(=O)C1(Cc2ccccc2-c2cncnc2)CCCNC1` (stereo unspecified) the value was -14.3%. For `CN(Cc1cnc2ccccc2c1)C(=O)C(c1ccccc1F)N(C)C` (stereo unspecified) the value was 64.4%; for `Cc1nc(Nc2nccs2)cc(C2CN(C(C)C)C2)n1`, 59.7%; for `CCCNC(c1ccc(F)cc1)c1cccnc1` (stereo unspecified), 35.6%.

As for `c1cnc(N2CCC3(CCN(CC4CCOCC4)CC3)C2)nc1`, the INHIBITION worked out at -30.1%. For `O=C(c1cccc(Cl)c1)N1CC[C@H]2[C@H]1CCN2CC1CC1` the value was -55.8%. Under `Cc1nc(CN2CCCC(N(C)CC3CCCC3)C2)no1` (stereo unspecified) stands -42.4%.

For `Cc1cc2c(cc1CN1CCCCC1CCn1ccnc1C)OCO2` (stereo unspecified), the INHIBITION was determined as 67.7%. With `CCCn1ncc(-c2ccnc(NC3CCSC3)n2)c1C` (stereo unspecified), the INHIBITION is given as -10.1%. Under `COc1cccc(OCCNS(=O)(=O)Cc2ccccc2)c1` stands -91.8%; under `CC[C@@H](C)[C@@H](N)C(=O)Nc1cccc(-c2cnc(N(C)C)nc2)c1`, -60.2%. Consider `COCCN1C(=O)CO[C@H]2CN(Cc3ccccc3Cl)C[C@@H]21`, for which the INHIBITION is on record as -123%.

Consider `CCn1cc(C(=O)N2CCCC(c3noc(C)n3)C2)cn1` (stereo unspecified), for which the INHIBITION was -71.8%. Turning to `COc1cccc(C2(C(=O)NC3CCc4nccn4C3)CCCC2)c1` (stereo unspecified), the INHIBITION came out at 53.3%. `CCS(=O)(=O)c1ncc(CN(C)C)n1Cc1ccccc1`: the INHIBITION is recorded as -37.3%. For `Cc1cccc(CNC2CCCc3c2cnn3C)c1` (stereo unspecified) the value was -37.4%; for `O=C(N1CCCC1)N1CCC[C@]2(C[C@@H](Oc3ncccc3F)CO2)C1`, -39%. Under `CO[C@H]1CN(C(=O)OC(C)(C)C)CC1NCc1ccco1` (stereo partly specified) stands -47.8%; under `Cn1cc(CNCCc2nccs2)c(-c2cccnc2)n1`, 1.56%; under `Cc1cnccc1-c1cnn(CCNC(=O)c2ccccn2)c1C1CC1`, 40.2%. For `COc1ccc(Oc2cccc(C#N)n2)cc1CN1CCCC1` the value was -20.2%.

With `CCOCCN1CCC(C(=O)c2cc(F)ccc2F)CC1`, the INHIBITION was 5.36%.

In the case of `CN1CCC(c2cncc(-c3cccc(Cl)c3)n2)CC1`, the INHIBITION came to 54.5%. Under `Cc1cc(C)c2cc(CNCC3CCCO3)c3nn(C)c(=O)n3c2c1` (stereo unspecified) stands 7.98%; under `CN(Cc1ccc2c(c1)OCCO2)Cc1nnnn1-c1ccccc1`, -39.1%. Under `O=C(NC1CCCC1)c1ccnc(C2CCNCC2)c1` stands -131%; under `O=C([C@H]1CCCO1)N1CCOC2(CCCN(c3ncccc3F)C2)C1` (stereo partly specified), -9.29%; under `O=C(NCC1CC1)[C@@H]1CCO[C@@H]2CCN(Cc3ccc(F)cc3)C[C@H]21`, 22.5%. For `O=C(CCc1ccsc1)N1CCCC(n2cncn2)C1` (stereo unspecified) the value was -152%; for `N#Cc1ccc(N2CCCC3(CCC(=O)N3CC3CC3)CC2)nc1` (stereo unspecified), -26.4%; for `CC1CCc2nn(CCNC(=O)Cc3ccc(F)cc3)c(=O)cc2C1` (stereo unspecified), -65.3%. As for `CC1CCCN(CCCNC(=O)c2ccc(N(C)S(C)(=O)=O)cc2Cl)C1` (stereo unspecified), the INHIBITION turned out to be -129%. Consider `CCNC(c1cccnc1)c1ccc(F)c(C)c1` (stereo unspecified), for which the INHIBITION is reported as 25.4%. `CCN1CCCC(O)(CNCc2ccccc2F)C1` (stereo unspecified): the INHIBITION is on record as 40.6%.

As for `O=C(CCN1CCCO1)NC1CCCN(CC2CCCCC2)C1` (stereo unspecified), the INHIBITION was -105%. As for `N#Cc1cccnc1OC1CCN(S(=O)(=O)c2c(F)cccc2F)CC1`, the INHIBITION is reported as -88.3%. Turning to `O=C(C1CCCC1)N1C[C@@H](c2ccsc2)[C@@H]2CN(C3CCCC3)CC[C@@H]21`, the INHIBITION is 54.7%.

For the compound `COC(=O)c1cccc(S(=O)(=O)NCC(c2ccco2)N2CCCC2)c1` (stereo unspecified), the INHIBITION is 19.7%.

On to `COc1ccccc1N1CCC(CNCc2cccc(C#N)c2)C1` (stereo unspecified), for which the INHIBITION is recorded as 3.2%. Turning to `CCN(CC)c1ccc(NS(=O)(=O)c2cncc(F)c2)cn1`, the INHIBITION is listed as -19.4%. In the case of `CC(C)N(CC1CCCN(CC(N)=O)C1)C(=O)OC(C)(C)C` (stereo unspecified), the INHIBITION is -14.8%. For `CCn1ccnc1CN1CCCN(C(=O)COC2CCCCC2)CC1` the value was -84.3%; for `Cc1noc(CN2CCOC(CN(C)C)C2)n1` (stereo unspecified), -84.3%; for `CN(C(=O)Nc1ccncc1)C1CCN(c2ccc(Cl)cc2)CC1`, -10.2%.

In the case of `CCc1ccc(CN2C[C@@H]3OCCN(c4ccnc(N(C)C)n4)[C@@H]3C2)o1`, the INHIBITION is listed as 9.71%. Under `CC(C#N)CSc1ccccc1NCC(=O)NC(C1CC1)C1CC1` (stereo unspecified) stands 56.3%.

Regarding `COc1cccnc1-c1ccc(F)c2c1OC(CN)C2` (stereo unspecified), the INHIBITION amounted to 59.3%. Regarding `O=C1CC[C@H]2[C@H](CCN2c2ncccn2)N1c1ccccc1`, the INHIBITION worked out at -72.8%. For the compound `Cn1cc(CNCCc2cccnc2)c(-c2cccnc2)n1`, the INHIBITION amounted to -35.7%. For `Cc1cc(CN(C)c2nc(-c3ccccn3)nc3c2CCNCC3)n[nH]1` the value was 69.2%; for `Cc1ccc(NC2CCN(C(=O)c3ccc(C)o3)CC2)nn1`, 53.6%; for `NC(=O)CCNCc1c(Cl)cccc1N1CCCC1`, 66.4%. With `Cn1cc(CNCCNc2ncc(Cl)cc2Cl)cn1`, the INHIBITION was 54%. Under `CCOCc1nc(-c2ccc(F)cc2Cl)n(C)n1` stands -121%; under `CN(C)CC1(O)CCCN(c2noc(-c3ccccc3)n2)CC1` (stereo unspecified), -3.62%. As to `O=C(O)c1cc2c(nc1-c1ccoc1)CCN(CC1CCOC1)CC2` (stereo unspecified), the INHIBITION is reported as -108%. With `CC(C)c1ncc2c(n1)CN(c1ncnc3[nH]ccc13)CC2`, the INHIBITION was 4.74%. Under `O=C(N[C@@H]1CCNC[C@H]1O)c1ccccc1OC(F)(F)C(F)F` stands -173%; under `CCCn1nnc2c(sc3nc(N4CCOCC4)c4c(c32)CCC4)c1=O`, -102%. With `COc1ccc(CNCCc2cc(F)cc3c2OCOC3)c(OC)c1`, the INHIBITION is on record as 55.4%. Turning to `CCOC(=O)CN(C)Cc1cnc(C)s1`, the INHIBITION is -142%. For the compound `O=C(Nc1ccnc(OC2CCOC2)c1)c1ccccc1Cl` (stereo unspecified), the INHIBITION turned out to be -34.1%. For the compound `Cc1ccc(CN(CCCn2ccnc2)Cc2c[nH]cn2)s1`, the INHIBITION came to 21.2%. In the case of `CN1CCCC1c1cccc(Cc2ccccc2F)n1` (stereo unspecified), the INHIBITION is listed as -1.19%. Under `CN(C)CCNC(=O)c1ccc2ccc(N(C)CC3CC3)n2c1` stands 19.9%; under `CC(C)(CNc1c(C#N)cnc2ccc(Cl)cc12)C(N)=O`, 11.4%. For `CCOc1ncccc1CNc1nnc(C)c(C)c1C#N` the value was 60%; for `CCN(C)c1cc(CNC(=O)CNC(=O)CC2CCCCC2)ccn1`, -24.9%.
